Measured potencies and affinities stand elsewhere. Active and inactive are the calls of the source.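 How the source made its calls: active means absorbance falls by 30% or more versus neutral controls, with a potency fitted within twice the top valid dose; inconclusive means no clear call, values can overlap the other calls; inactive means change opposite to expected direction, plus the rest.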
Target: Protein disulfide-isomerase (Homo sapiens) (UniProt P07237)
Assay: inhibition of PDI-driven insulin aggregation – biochemical, turbidity, absorbance, cherry-picked samples, dose response (AID 602350);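 further: 0% = neutral controls and -100% = rutin hydrate positive control wells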
Conditions: recombinant PDI insulin aggregation, absorbance 650 nm, 90 min; series mostly up to 19.5 µM; activity change, negative = inhibition: at the top concentration

Chain of Protein disulfide-isomerase (Homo sapiens) (P07237 whole entry, looked up): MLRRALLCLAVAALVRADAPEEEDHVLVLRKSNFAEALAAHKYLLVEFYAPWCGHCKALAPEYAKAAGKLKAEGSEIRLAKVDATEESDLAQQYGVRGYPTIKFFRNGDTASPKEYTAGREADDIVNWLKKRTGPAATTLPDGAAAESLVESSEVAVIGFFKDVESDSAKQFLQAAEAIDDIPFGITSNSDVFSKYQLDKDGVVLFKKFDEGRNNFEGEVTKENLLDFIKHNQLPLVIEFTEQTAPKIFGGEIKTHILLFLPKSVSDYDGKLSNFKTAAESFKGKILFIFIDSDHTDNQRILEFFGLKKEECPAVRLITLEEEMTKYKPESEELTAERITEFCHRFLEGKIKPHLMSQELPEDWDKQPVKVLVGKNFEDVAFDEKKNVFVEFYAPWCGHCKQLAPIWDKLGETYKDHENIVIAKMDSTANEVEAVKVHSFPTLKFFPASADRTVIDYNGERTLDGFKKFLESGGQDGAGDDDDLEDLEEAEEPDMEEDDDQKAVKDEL

Activity change, negative = inhibition, inactive:
O=c1[nH]c(C2CCN(S(=O)(=O)c3ccc(C(F)(F)F)cc3)CC2)nc2c1nnn2Cc1ccc(F)cc1 14.8%
CN(C)C(=O)CSc1nnc([C@H](Cc2ccccc2)NC(=O)OC(C)(C)C)o1 4.24%
Cc1noc(C)c1-c1ccc(C(=O)NCc2ccc(Cl)cc2)c2occc12 -1.09%
COc1ccccc1NC(=O)c1ccc(NC(=O)COC(=O)c2cccnc2Cl)cc1 4.95%
CC(C)Oc1cccc(C(=O)NC(=S)Nc2cccc(NC(=O)c3ccccc3Cl)c2)c1 13.5%
COc1ccc(CNC(=O)c2ccc(CS(=O)Cc3cccc(Cl)c3)o2)cc1 (centres undefined) 2.11%
O=C1CN(c2nc3ccccc3n3cnnc23)CC(=O)N1CCc1ccccc1 5.79%
CC(=O)OCC(=O)NCc1ccc2c(c1)OCO2 -0.026%
CC(NC(=O)COC(=O)Cc1ccccc1[N+](=O)[O-])c1ccccc1 (centres undefined) 7.76%
Cc1cccc(C(=O)OCC(=O)N2CCCCCC2)c1O 2.35%
Cc1ccc(CN(c2ccc(C(=O)NCc3ccccn3)cc2)S(C)(=O)=O)cc1 -11.6%
Cc1cc(=O)c(C(=O)Nc2cccc(C(=O)NC3CC3)c2)nn1-c1ccccc1 21.8%
CC[C@]12c3[nH]c4cc(-c5ccco5)ccc4c3CCN1C(=O)[C@@H](CC(=O)NCC13CC4CC(CC(C4)C1)C3)C[C@@H]2C(=O)N1CCN(C(=O)c2ccco2)CC1 23.1%
CCCCn1c(SCC(=O)Nc2ccc(C)c(S(=O)(=O)N3CCOCC3)c2)nnc1C(CC)N(C)C (centres undefined) 18.3%
Cc1ccc(NC(=O)NC(=O)CN2CCC(C(N)=O)CC2)c(C)c1 -0.809%
CCCc1cc(=O)[nH]c(SCCOc2ccc(OCC)cc2)n1 7.02%
O=C(C[C@H]1C[C@H](C(=O)N2CCCCC2)[C@@]2(CCc3ccccc3)c3[nH]c4cc(-c5ccco5)ccc4c3CCN2C1=O)NCCC1=CCCCC1 -0.872%
CCOC(=O)Oc1c(OC)cc(C(=O)O[C@@H]2C[C@@H]3CN4CCc5c([nH]c6cc(OC)ccc56)[C@H]4C[C@@H]3[C@H](C(=O)OC)[C@H]2OC)cc1OC 6.28%
O=C(NCc1cccs1)C1CC(c2ccc(F)cc2)=NO1 (centres undefined) -2.19%
COCCN(CC(=O)Nc1ccccc1C(F)(F)F)C(=O)/C=C/c1cc(Cl)c2c(c1)OCCO2 11.7%
O=C(NCCN1CCOCC1)c1cccnc1SCc1ccccc1Cl 3.56%
O=c1cc(CN2CCN(S(=O)(=O)/C=C/c3ccccc3)CC2)c2ccc(O)cc2o1 -3.96%
O=C1NC[C@H](Cc2ccccc2)N(C[C@H]2CCCN2C[C@H](Cc2ccccc2)N2C[C@H](Cc3ccc(O)cc3)N(CC3CCCCCC3)C(=O)C2=O)C1=O -0.123%
CCOC(=O)c1c(CN2CCOCC2)n(-c2ccccc2)c2ccc(O)cc12 -4.1%
CCOC(=O)c1c(CN2CCN(Cc3ccccc3)CC2)n(C)c2cc(Br)c(OC)cc12 3.15%
CN(C)c1ccc(/C=C/C(=O)c2ccc(O)cc2)cc1[N+](=O)[O-] -7.14%
COc1cc(C(=O)N2CCN(C/C=C/c3ccccc3)CC2)cc(OC)c1OC 21.3%
CC1CCc2sc(C(=O)N/N=C/C3CCCCC3)cc2C1 (centres undefined) -2.94%
CCOC(=O)c1c(CN(CC)CC)n(C)c2cc(Br)c(O)cc12 -5.83%
Cn1nnnc1SCC(=O)Nc1cc(C(F)(F)F)ccc1N1CCOCC1 -1.51%
CCOc1c(Cl)cc(CNC(C)(C)CC(C)(C)C)cc1OC 0.928%
S=C(NCCc1ccccc1)Nc1ccccn1 12.8%
O=C(NC1CCCCC1)C1CCN(S(=O)(=O)c2cccs2)CC1 -1.28%
O=C(N/N=C/c1cccc([N+](=O)[O-])c1)c1cnccn1 21.7%
O=C(OCc1ccc(-c2ccccc2)cc1)c1cccc(O)c1 -12%
CCOc1ncccc1C(=O)OCC(=O)Nc1ccc(C(C)C)cc1 1.68%
CCOc1ccc(CCN2C(=O)C(=O)N([C@@H](CC(C)C)CN3CCC[C@@H]3CN3C(=O)C(=O)NC[C@@H]3Cc3ccccc3)C[C@@H]2Cc2ccc(O)cc2)cc1 -2.66%
O=S(=O)(Nc1ccc(C(O)(C(F)(F)F)C(F)(F)F)cc1)c1ccc(Cl)c2nonc12 -7.86%
O=C(CCc1nc(-c2ccccc2F)no1)Nc1ccc(Oc2ccccc2)cc1 2.1%

Reference: PubChem BioAssay AID602350 (Broad Institute, 2012)
